{"source": "the supplement of paper PMC6555819"}
{"system": "FXR:RXRa (NR concentration 270 nM, RXRa partner concentration 90 nM)", "assay": "PBM binding z-score (relative to random genomic background probes); higher = stronger binding; sequences stand for … in GC…GCGATTGACAGCGTAGAATGAAGG", "how_it_was_run": "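Regression normalization was applied to scanned fluorescence from custom Agilent 4×180K protein-binding microarrays. Before scanning, arrays were incubated 1 h with ligand-free nuclear receptor dimers, and binding was detected with antibodies against each partner (one per run). Binding z-scores use the random background probes as reference.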"}
{"sequence": "CGAACGAAGGCATGAGTTGATAGCAAATGCCGAT", "PBM binding z-score": -0.766}
{"sequence": "AGTCAAAGTTCAACTAGGTAACGTAAGATATGCT", "PBM binding z-score": 7.15}
{"sequence": "CCTTCCGGGTCACGAGGTTATAGCACGACGAGCG", "PBM binding z-score": 5.95}
{"sequence": "CCTACTGGGCCCAGGTCATTGATCAGTCAAAGCA", "PBM binding z-score": 1.37}
{"sequence": "CTACCAAGGTGAACAAGGTAGTTGATTACTATTC", "PBM binding z-score": 0.29}
{"sequence": "TCTATAAGTTGATTAGGGCAACCGAAACAGCGGA", "PBM binding z-score": 0.561}
{"sequence": "CCTAGCAGGCCAATATGGGTCACTCAAGGCTTGA", "PBM binding z-score": 0.719}
{"sequence": "GCTCGGAGGCCAAGGTCAGAGCTTTGTCCGTAGA", "PBM binding z-score": 1.41}
{"sequence": "GCTATTAGATGAAAGGGCAACCGAATGATTCTCG", "PBM binding z-score": -0.0836}
{"sequence": "CCCACTGGGCCATCAGGTCATTGATATCAACGTT", "PBM binding z-score": 1.16}
{"sequence": "ACAGACAGGTGATGAAGGAAACTCAGGCTATCAT", "PBM binding z-score": 0.101}
{"sequence": "ACTAGTTGGTCAGCTGAGGTCACGCACAATTCGG", "PBM binding z-score": 3.89}
{"sequence": "ATCTCTAGGTAACAAGTTCAGTTAAAGAGAGGAC", "PBM binding z-score": 0.755}
{"sequence": "CGTCAAAGTTCAACTAAGGTAACGTAAAGCACGC", "PBM binding z-score": 7.09}
{"sequence": "CCTAGCAGGCCAGGGCCACTCAAGCATTTCGCTT", "PBM binding z-score": -0.787}
{"sequence": "CCTACTGGGCCATCAGGTCTTTGATATCAACGTT", "PBM binding z-score": -0.207}
{"sequence": "AGTCAAAGTTCATCTAGGTAACGTCAGATATGCT", "PBM binding z-score": 6.97}
{"sequence": "ACTAGCAGGCCAAGGGTCACTCATGATTAGTCCG", "PBM binding z-score": 2.27}
{"sequence": "TCATATAGGTAAAGGTGAAAGTTGAACGATATGA", "PBM binding z-score": 1.54}
{"sequence": "TGAATGAGTTTAAAGATCAGGGAACGTGGCGTCG", "PBM binding z-score": -0.0413}
{"sequence": "CGTCCACGGTCAATGCTAGGTCAGTGAAAGCATT", "PBM binding z-score": 0.638}
{"sequence": "CAAACTCGGTCACCGGAAGGTCAAAGTCCGCATG", "PBM binding z-score": 4.53}
{"sequence": "GCGACTGGGGCAAAGCGGGTTACCATAAGGTTGG", "PBM binding z-score": 0.373}
{"sequence": "AGAATGAGGTTATACGTAGATCAGGAAAGAAAGT", "PBM binding z-score": 2.11}
{"sequence": "ATATGTAGGTTAGCTGGGGCCATTCAGACTAGGC", "PBM binding z-score": 0.601}
{"sequence": "TCTAGCAGGCCAGAGGGTCAATCAAGAGGTACGG", "PBM binding z-score": 1.44}
{"sequence": "ACTTACGGGTCAACGAGGTGATAGCACGCGTATA", "PBM binding z-score": 6.81}
{"sequence": "CCTACTGGGCCACGAAAGGTCATTGTTTCAGTGA", "PBM binding z-score": 3.44}
{"sequence": "ATACCAAGGTGATCGTCAGGTCGTTGATACTAAC", "PBM binding z-score": 1.07}
{"sequence": "CCGCCTAGGTCAGGGCCAGTATAGGAGGAACGTT", "PBM binding z-score": 1.6}
{"sequence": "ATCTCTAGGTAACGTTCAGTGAAAGATCGATAGA", "PBM binding z-score": 0.596}
{"sequence": "CATACAGGGTCAGGTAGGCCAGAGTAGGGACGGC", "PBM binding z-score": 4}
{"sequence": "CATACAGGGTCAGCTAGGCCAGAGTAGGGACGGC", "PBM binding z-score": 4.68}
{"sequence": "ATAACGAGGGCAATGAGTTGATAGCACGGGTGGC", "PBM binding z-score": 0.269}
{"sequence": "CTTACAGGGTCAGCTAGGCCAGAGTAGGGACGGC", "PBM binding z-score": 4.5}
{"sequence": "TCTTGTAGATCAACAGGAGGTTACGAAAGATCGA", "PBM binding z-score": 0.309}
{"sequence": "CCGCCTGGGGCAGAAAGGTTACCATACCATCCGG", "PBM binding z-score": 0.138}
{"sequence": "ATGGAAAGGTCGACGAGGTGAGTATACACCGTTT", "PBM binding z-score": 4.39}
{"sequence": "TCTTGTAGATCAATAGAGGTTACGAAAGTGCGCT", "PBM binding z-score": 1.11}
{"sequence": "TCTATTAGTTGAAGGGCAACTGACGAGTCCGTTT", "PBM binding z-score": 0.705}
